# From PubChem BioAssay AID1159580 (chemical genetic matrix, 2015)
# Hit rate of the full screen: of about 5,500 compounds, about 2,000 (36%) were called active. Not shown: some 18% with an inconclusive outcome. Some of the results follow. A number with no mark means an inactive call. Rule as the data show it: active = normalized growth mostly below about 0.91 (no sharp cut-off); inconclusive = no clear call, values can overlap the other calls; inactive = mostly above about 0.92.
# Assay: chemical genetic growth profiling, strain panel (AID 1159580);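 also: tested at 20 µM; growth read once vehicle control cultures reached saturation at 30 °C; 1 = growth at the plate median or of vehicle wells; lower values mean less growth of the strain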
# Details: growth OD
smiles,measurement,setting,value
Nc1cc(-c2ccncc2)c[nH]c1=O,normalized growth,"S. cerevisiae deletion strains, locus YJR043C, strain POL32, hits give low values",0.89
same,normalized growth,"S. cerevisiae deletion strains, locus YJR066W, strain TOR1, hits give low values",0.973
same,normalized growth,"S. cerevisiae deletion strains, locus YJR075W, strain HOC1, hits give low values",0.942
same,normalized growth,"S. cerevisiae deletion strains, locus YKL009W, strain mrt4, hits give low values",0.977
same,normalized growth,"S. cerevisiae deletion strains, locus YKL068W, hits give low values",0.977
same,normalized growth,"S. cerevisiae deletion strains, locus YKL085W, strain MDH1 (second series), hits give low values",0.989
same,normalized growth,"S. cerevisiae deletion strains, locus YKL085W, strain MDH1, hits give low values",0.989
same,normalized growth,"S. cerevisiae deletion strains, locus YKL160W, strain elf1, hits give low values",0.689 (active)
same,normalized growth,"S. cerevisiae deletion strains, locus YKL190W, strain CNB1, hits give low values",0.974
same,normalized growth,"S. cerevisiae deletion strains, locus YKR001C, strain vps1, hits give low values",0.765 (active)
same,normalized growth,"S. cerevisiae deletion strains, locus YKR026C, strain gcn3, hits give low values",0.947
same,normalized growth,"S. cerevisiae deletion strains, locus YKR091W, strain srl3, hits give low values",0.976
same,normalized growth,"S. cerevisiae deletion strains, locus YLL001W, strain dnm1, hits give low values",0.687 (active)
same,normalized growth,"S. cerevisiae deletion strains, locus YLL026W, hits give low values",0.826 (active)
same,normalized growth,"S. cerevisiae deletion strains, locus YLL041C, strain sdh2, hits give low values",0.933
same,normalized growth,"S. cerevisiae deletion strains, locus YLR027C, strain aat2, hits give low values",0.831 (active)
same,normalized growth,"S. cerevisiae deletion strains, locus YLR039C, strain RIC1, hits give low values",0.981
same,normalized growth,"S. cerevisiae deletion strains, locus YLR058C, strain SHM2, hits give low values",0.975
same,normalized growth,"S. cerevisiae deletion strains, locus YLR102C, strain apc9, hits give low values",0.983
same,normalized growth,"S. cerevisiae deletion strains, locus YLR113W, strain HOG1, hits give low values",1.02
same,normalized growth,"S. cerevisiae deletion strains, locus YLR221C, strain rsa3, hits give low values",0.778 (active)
same,normalized growth,"S. cerevisiae deletion strains, locus YLR258W, strain gsy2, hits give low values",0.673 (active)
same,normalized growth,"S. cerevisiae deletion strains, locus YLR262C, strain YPT6 (second series), hits give low values",1.01
same,normalized growth,"S. cerevisiae deletion strains, locus YLR262C, strain YPT6, hits give low values",0.978
same,normalized growth,"S. cerevisiae deletion strains, locus YLR268W, strain sec22, hits give low values",0.908
same,normalized growth,"S. cerevisiae deletion strains, locus YLR320W, strain mms22, hits give low values",0.273 (active)
same,normalized growth,"S. cerevisiae deletion strains, locus YLR330W, strain CHS5, hits give low values",0.878 (active)
same,normalized growth,"S. cerevisiae deletion strains, locus YLR342W, strain FKS1 (second series), hits give low values",0.87
same,normalized growth,"S. cerevisiae deletion strains, locus YLR342W, strain FKS1, hits give low values",0.952
same,normalized growth,"S. cerevisiae deletion strains, locus YLR357W, strain rsc2, hits give low values",0.972
same,normalized growth,"S. cerevisiae deletion strains, locus YLR370C, strain arc18, hits give low values",0.514 (active)
same,normalized growth,"S. cerevisiae deletion strains, locus YLR384C, strain iki3, hits give low values",0.966
same,normalized growth,"S. cerevisiae deletion strains, locus YLR418C, strain cdc73, hits give low values",0.882
same,normalized growth,"S. cerevisiae deletion strains, locus YML016C, strain PPZ1, hits give low values",0.899 (active)
same,normalized growth,"S. cerevisiae deletion strains, locus YML032C, strain rad52, hits give low values",0.986
same,normalized growth,"S. cerevisiae deletion strains, locus YML120C, strain ndi1, hits give low values",0.979
same,normalized growth,"S. cerevisiae deletion strains, locus YML124C, strain tub3, hits give low values",0.971
same,normalized growth,"S. cerevisiae deletion strains, locus YMR058W, strain fet3, hits give low values",0.871 (active)
same,normalized growth,"S. cerevisiae deletion strains, locus YMR078C, strain ctf18, hits give low values",0.949
same,normalized growth,"S. cerevisiae deletion strains, locus YMR125W, strain sto1, hits give low values",0.955
same,normalized growth,"S. cerevisiae deletion strains, locus YMR129W, hits give low values",0.955
same,normalized growth,"S. cerevisiae deletion strains, locus YMR205C, strain PFK2, hits give low values",0.559 (active)
same,normalized growth,"S. cerevisiae deletion strains, locus YMR223W, strain ubp8, hits give low values",0.848 (active)
same,normalized growth,"S. cerevisiae deletion strains, locus YMR231W, strain pep5, hits give low values",0.965
same,normalized growth,"S. cerevisiae deletion strains, locus YMR263W, strain SAP30, hits give low values",0.977
same,normalized growth,"S. cerevisiae deletion strains, locus YMR307W, strain GAS1, hits give low values",0.937
same,normalized growth,"S. cerevisiae deletion strains, locus YNL067W, strain RPL9B, hits give low values",0.888
same,normalized growth,"S. cerevisiae deletion strains, locus YNL071W, strain lat1, hits give low values",0.39 (active)
same,normalized growth,"S. cerevisiae deletion strains, locus YNL183C, strain NPR1, hits give low values",0.977
same,normalized growth,"S. cerevisiae deletion strains, locus YNL209W, strain ssb2, hits give low values",0.914 (active)
same,normalized growth,"S. cerevisiae deletion strains, locus YNL233W, strain BNI4, hits give low values",0.82 (active)
same,normalized growth,"S. cerevisiae deletion strains, locus YNL248C, strain rpa49, hits give low values",0.517 (active)
same,normalized growth,"S. cerevisiae deletion strains, locus YNL250W, strain rad50, hits give low values",0.963
same,normalized growth,"S. cerevisiae deletion strains, locus YNL271C, strain bni1, hits give low values",0.989
same,normalized growth,"S. cerevisiae deletion strains, locus YNL298W, strain CLA4, hits give low values",0.988
same,normalized growth,"S. cerevisiae deletion strains, locus YNL307C, strain MCK1, hits give low values",0.163 (active)
same,normalized growth,"S. cerevisiae deletion strains, locus YNL322C, strain KRE1 (second series), hits give low values",0.907
same,normalized growth,"S. cerevisiae deletion strains, locus YNR049C, strain mso1, hits give low values",0.889 (active)
same,normalized growth,"S. cerevisiae deletion strains, locus YNR052C, strain pop2, hits give low values",0.994
same,normalized growth,"S. cerevisiae deletion strains, locus YOL006C, strain TOP1, hits give low values",0.573
same,normalized growth,"S. cerevisiae deletion strains, locus YOL012C, strain htz1",0.865
same,normalized growth,"S. cerevisiae deletion strains, locus YOL147C, strain pex11, hits give low values",0.979
same,normalized growth,"S. cerevisiae deletion strains, locus YOR001W, strain rrp6, hits give low values",0.967
same,normalized growth,"S. cerevisiae deletion strains, locus YOR061W, strain CKA2, hits give low values",0.887 (active)
same,normalized growth,"S. cerevisiae deletion strains, locus YOR069W, strain VPS5, hits give low values",0.967
same,normalized growth,"S. cerevisiae deletion strains, locus YOR070C, strain gyp1, hits give low values",0.814 (active)
same,normalized growth,"S. cerevisiae deletion strains, locus YOR080W, strain dia2, hits give low values",0.965
same,normalized growth,"S. cerevisiae deletion strains, locus YOR083W, strain WHI5, hits give low values",0.858 (active)
same,normalized growth,"S. cerevisiae deletion strains, locus YOR106W, strain vam3, hits give low values",0.587 (active)
same,normalized growth,"S. cerevisiae deletion strains, locus YOR136W, strain idh2, hits give low values",0.899 (active)
same,normalized growth,"S. cerevisiae deletion strains, locus YOR144C, strain elg1, hits give low values",0.986
same,normalized growth,"S. cerevisiae deletion strains, locus YOR184W, strain ser1, hits give low values",0.893
same,normalized growth,"S. cerevisiae deletion strains, locus YOR231W, strain MKK1, hits give low values",1.01
same,normalized growth,"S. cerevisiae deletion strains, locus YOR265W, strain rbl2, hits give low values",0.768 (active)
same,normalized growth,"S. cerevisiae deletion strains, locus YOR270C, strain vph1, hits give low values",0.451 (active)
same,normalized growth,"S. cerevisiae deletion strains, locus YOR290C, strain snf2, hits give low values",0.91
same,normalized growth,"S. cerevisiae deletion strains, locus YOR316C, strain cot1, hits give low values",0.98
same,normalized growth,"S. cerevisiae deletion strains, locus YPL051W, strain arl3, hits give low values",0.792 (active)
same,normalized growth,"S. cerevisiae deletion strains, locus YPL078C, strain atp4, hits give low values",0.973
same,normalized growth,"S. cerevisiae deletion strains, locus YPL106C, strain sse1, hits give low values",0.555 (active)
same,normalized growth,"S. cerevisiae deletion strains, locus YPL240C, strain hsp82, hits give low values",0.839 (active)
same,normalized growth,"S. cerevisiae deletion strains, locus YPL241C, strain CIN2, hits give low values",0.993
same,normalized growth,"S. cerevisiae deletion strains, locus YPL256C, strain CLN2, hits give low values",1.08
same,normalized growth,"S. cerevisiae deletion strains, locus YPR119W, strain clb2, hits give low values",0.987
same,normalized growth,"S. cerevisiae deletion strains, locus YPR141C, strain kar3, hits give low values",0.972
same,normalized growth,"S. cerevisiae deletion strains, locus YPR163C, strain tif3, hits give low values",0.603 (active)
same,normalized growth,"S. cerevisiae deletion strains, locus YPR167C, strain met16, hits give low values",0.928
same,normalized growth,"S. cerevisiae deletion strains, strain wtn01, hits give low values",0.848 (active)
same,normalized growth,"S. cerevisiae strains, strain wild type, hits give low values",0.958
